Screens: PubChem BioAssay, National Center for Advancing Translational Sciences (NCATS)
Most compounds without a hit are left out; they make up all but 0.53% or so of the library.
IL2 activator – activates IL-2 in a cell-based reporter assay. activation, % (series mostly up to about 46 µM). hit rate 0.065% among 360,000. IL-2 activation reporter assay, cell-based qHTS; stimulated with anti-CD3/CD4/CD28 beads; in transgenic mouse T cells; in the data active = activation above about 50%; inconclusive = mostly about 30% to 49%; also: 0% is about no effect
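Using fluorescent plate cytometry, EGFP and DsRed are detected in transgenic mouse T cells stimulated 18 h at 37 degrees C with antibody-coated beads after 60 min compound pretreatment.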
PKM2 act – activators of human pyruvate kinase M2 | P14618 | purified PKM2, Kinase-Glo ATP luminescence, activation; response scale: 0% is enzyme alone, no compound | Potency, µM (doses to about 57.5 µM), inactives show at the highest dose activation, usual class: activators | hit rate 0.34% among 260,000 | AID 1631; also: potency is read from the fitted curve at half-maximal effect; % is scaled to controls: 0 for no effect and ±100 for the full control effect; nearly all actives have a fitted effect of over 55% in size
Target sequence (P14618 whole entry, looked up): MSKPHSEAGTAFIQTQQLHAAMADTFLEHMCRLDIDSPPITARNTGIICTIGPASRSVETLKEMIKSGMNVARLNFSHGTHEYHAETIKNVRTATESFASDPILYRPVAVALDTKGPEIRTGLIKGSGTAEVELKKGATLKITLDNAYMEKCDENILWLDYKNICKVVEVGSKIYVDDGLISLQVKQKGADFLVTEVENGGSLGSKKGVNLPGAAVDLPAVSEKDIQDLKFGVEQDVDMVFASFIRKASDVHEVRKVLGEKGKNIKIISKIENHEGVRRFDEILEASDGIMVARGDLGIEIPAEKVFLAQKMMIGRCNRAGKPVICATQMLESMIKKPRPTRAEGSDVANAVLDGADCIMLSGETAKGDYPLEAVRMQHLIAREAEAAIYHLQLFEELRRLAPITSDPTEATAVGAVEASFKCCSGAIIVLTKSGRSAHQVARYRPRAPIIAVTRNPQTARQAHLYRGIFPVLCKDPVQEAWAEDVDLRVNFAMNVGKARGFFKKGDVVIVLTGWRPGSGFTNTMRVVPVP
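Kinase-Glo luminescence reports ATP generated from ADP (0.1 mM) and PEP (0.5 mM) by purified hPK-M2 after 1 h at room temperature, pH 7.2 imidazole buffer; intermediate enzyme activity allows detecting inhibitors and activators.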
Vif-A3G inh – inhibitors of Vif-APOBEC3G interaction. hit rate 0.076% among 410,000. HeLa A3G-eYFP + Vif (tagged APOBEC3G with the HIV-1 protein that degrades it), YFP fluorescence, overnight. Q9HC16. Potency, µM (doses to about 46.1 µM), without a hit: at the top dose activity, negative = active, hits mostly inhibitors. AID 602310; also: potency is read from the fitted curve at half-maximal effect; % is scaled to controls: 0 for no effect and ±100 for the full control effect; nearly all actives have a fitted effect of over 60% in size
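HeLa cells stably expressing Vif and C-terminally eYFP-tagged A3G, seeded overnight at 37 deg C, then exposed to compound by pintool overnight at 37 deg C. Rise in yellow fluorescence (Ex 488/Em 500-530, Acumen) marks blocked Vif-driven A3G degradation.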
Vif-A3F inh – blocks the Vif interaction with APOBEC3F; hit rate 0.2% among 390,000; HeLa A3F-eYFP + Vif (tagged APOBEC3F with the HIV-1 protein that degrades it), YFP fluorescence increase; Potency, µM (doses to about 46.1 µM), inactives show top-dose activity, negative = active; AID 602313; also: potency is read from the fitted curve at half-maximal effect; % of control where 0% means no effect; nearly all actives have a fitted effect of over 65% in size
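HeLa cells stably expressing A3F-eYFP plus Vif, plated and incubated overnight at 37 deg C, then exposed to compounds overnight at 37 deg C. Blocked degradation read as raised yellow fluorescence (Ex 488/Em 500-530).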
Active calls of the source: *; u = inconclusive; x = not tested or not shown. Unless noted, calls follow the shape of the dose curve; as a rule, active = well fitted curve in the direction sought with a large enough effect; inconclusive = small, poorly fitted or top-dose-only effect, or another doubt; inactive = no such curve, though single readings can be large; an effect the other way counts as inactive or inconclusive.

SMILES	IL2 activator	PKM2 act	Vif-A3G inh	Vif-A3F inh
CCn1c(C)cc(/C=C2/NC(=O)N(Cc3ccccc3F)C2=O)c1C	-4	7%	-8%	4%
CSc1cccc(NS(=O)(=O)c2ccc3c(c2)oc(=O)n3C)c1	-3	7.9µM*	-6%	-1%
Cc1ccc(S(=O)(=O)CC(=O)c2ccc([N+](=O)[O-])cc2)cc1	0	22µM*	7%	-4%
Cc1oc(=O)c(NC(=O)c2ccccc2)cc1C(=O)c1ccccc1	-2	28%	u	-3%
C/C(=N/Nc1ccc([N+](=O)[O-])cc1)c1ccc(C)cc1C	-2	6%	-12%	-17%
O=C1c2oc3ccc(Br)cc3c(=O)c2C(c2cccnc2)N1Cc1ccco1 (stereo unspecified)	x	0%	x	x
CCCCN(C)CC(O)Cn1cc(/C=C/C(=O)c2cccs2)c2ccccc21 (stereo unspecified)	1	-7%	u	28µM*
CCn1nc(-c2ccccc2C)nc2c(=O)n(C)c(=O)nc1-2	x	x	-14%	x
CCN(CC)c1ccc(/C=C2\CCC(/C=N/NC(=O)c3ccc(=O)n(C)c3)=C2N2CCOCC2)cc1	71*	-1%	u	u
Fc1ccc(CSc2ncnc3ccccc23)cc1	1	25µM*	2%	5%
COc1cccc(NC(=O)c2oc3ccccc3c2NC(=O)c2ccccc2C)c1	x	x	1%	-7%
Cc1ccc(S(=O)(=O)CC(=O)c2ccc(C)c([N+](=O)[O-])c2)cc1	2	2%	-7%	4%
CN1C2C=C3C(C#N)=C(N)C(C#N)(C#N)[C@H](c4c(F)cccc4F)[C@H]3C1CC2 (stereo partly specified)	-2	-10%	-2%	-1%
COc1ccc(C2=CC(c3ccc(N(C)C)cc3)n3nnnc3N2)cc1 (stereo unspecified)	x	x	u	11µM*
COc1ccc(CNC(=O)c2cc3c(=O)n4ccccc4nc3n(Cc3cccnc3)c2=N)cc1	95*	-7%	-1%	-28%
Cc1ccc(CNS(=O)(=O)c2c(C)nc3sc(C)cn3c2=O)cc1	x	x	3%	5%
CNC(=S)N/N=C(\C)c1ccc(Cl)s1	-1	2%	1%	7.9µM*
C/C=C\C=C/C(=O)Nc1cccc(C2=NOC3(C2)C[C@@H](C(N)=O)N(C(=O)COc2ccc(Cl)cc2)C3)c1 (stereo partly specified)	0	16µM*	-8%	2%
Cc1ccc(CC2CC(=O)N(Cc3ccco3)C2=O)cc1 (stereo unspecified)	0	u	0%	-10%
O=C1CC(c2ccc(OCCCCCOc3ccc(C4CC(=O)NC4=O)cc3)cc2)C(=O)N1 (stereo unspecified)	-2	14µM*	-7%	3%
N#Cc1ccc(NCCc2ccccn2)c([N+](=O)[O-])c1	0	14µM*	-9%	0%
O=C(COc1ccc(F)cc1)N/N=C/c1cccc2cccnc12	-1	x	3%	-3%
Nc1ccc(S(=O)(=O)c2ccc(N)c(N)c2)cc1	1	28µM*	0%	4%
O=C(c1cccs1)N1N=C(c2ccccc2)CC1c1ccccc1O (stereo unspecified)	0	4%	-14%	17%
Cc1c2ccccc2nc2c(F)c(NC(C)C)c(F)c(F)c12	3	1%	u	13µM*
SMILES	IL2 activator	PKM2 act	Vif-A3G inh	Vif-A3F inh
CCc1ccc(NC(=O)CSc2nc3ccccc3nc2Cc2ccccc2OC)cc1	x	x	4%	-17%
O=[N+]([O-])c1ccc(N2CCN(Cc3ccccc3)CC2)c2c1no[n+]2[O-]	-3	x	7.9µM*	u
CCOc1ccc(OCC)c(NS(=O)(=O)c2c(C(=O)N3CCCCCC3)c(C)n(C)c2C)c1	x	x	-1%	0%
COc1ccc(N/C=C\C(=O)c2ccc(Br)cc2)cc1OC	2	4%	-29%	32µM*
COc1ccccc1NC(=O)c1[nH]c(C)c(C(C)=O)c1C	0	7%	-11%	-1%
Cn1c(CSCc2ccc(Cl)cc2Cl)n[nH]c1=S	-3	28µM*	0%	-1%
CN(C)/C(CN1CCOCC1)=C1\N=C(c2ccccc2)OC1=O	5	-8%	1%	-6%
NS(=O)(=O)c1cccc(NC(=O)CSc2ccccn2)c1	1	0%	-6%	11%
c1cncc(-c2nc(NCc3cccs3)c3ccccc3n2)c1	-1	4%	-8%	18µM*
Cn1c2cc(C#N)sc2c2cnn(Cc3ccc(F)cc3)c(=O)c21	0	x	0%	3%
Cn1c(=O)c(=O)n(C)c2cc(S(=O)(=O)N3CCc4ccccc43)ccc21	-2	2µM*	-2%	0%
O=S(=O)(Nc1nc2ccccc2nc1N1CCc2ccccc2C1)c1ccc(Br)cc1	-3	-49%	-22%	22µM*
COc1ccc(C2c3c(ncn(CCN4CCOCC4)c3=N)Oc3ccc4ccccc4c32)cc1OC (stereo unspecified)	-2	20µM*	-14%	-16%
Cc1cc(=O)n2c3c(sc2n1)C(=O)N(Cc1ccccc1)C3=O	x	28µM*	x	x
N#CC1=C(N)Oc2cc(N)ccc2C1c1cccc(F)c1 (stereo unspecified)	0	4%	u	0%
O=C1NC(=O)c2cc(Br)cc3cccc1c23	-1	5%	2%	7%
O=c1[nH]c(=O)c2nc3c4ccccc4c4ccccc4c3nc2[nH]1	7	11µM*	-1%	-7%
COc1ccc2c(c1)cc1c(=O)n(CC(=O)NCc3ccco3)nc(C)n12	x	x	2%	3%
CCOC(=O)c1cc(CC)sc1N1C(=O)CC(Sc2ccccc2C(=O)O)C1=O (stereo unspecified)	-4	25µM*	5%	-1%
Nc1ccc(C(=O)Oc2ccc([N+](=O)[O-])cc2)c(O)c1	x	4%	x	x
COc1ccc2[nH]cc(/C=C/c3cc[n+](C)cc3)c2c1	7	x	11µM*	13µM*
CCC(C)Sc1cccc(-c2nc3cc(C)ccn3c2NC2CCCCC2)c1 (stereo unspecified)	-1	x	-8%	22µM*
N#Cc1c(N)n(CCNC(=O)c2cccs2)c2nc3ccccc3nc12	0	30%	u	u
Cc1ccc(/C=C2/NC(=O)N(Cc3ccccc3F)C2=O)o1	-3	3.5µM*	-2%	0%
Cc1ccc(S(=O)(=O)Nc2nc3ccccc3nc2N2CCN(c3ccccc3F)CC2)cc1	1	-3%	-1%	-13%
SMILES	IL2 activator	PKM2 act	Vif-A3G inh	Vif-A3F inh
Cc1ccc(N2C(=O)CS/C2=C(\C(Cl)=C(Cl)Cl)[N+](=O)[O-])cc1	0	6%	u	25µM*
CCCOc1cc(N(CC)CC)ccc1/C=C(/C#N)c1nc2ccc(C)cc2[nH]1	5	7%	u	3.2µM*
Cc1ccc2nc(-c3ccccn3)c(NC3CCCC3)n2c1	-1	-2%	0%	7.9µM*
COc1cccc(C2=CC(c3ccccc3)n3nnnc3N2)c1 (stereo unspecified)	0	2%	u	-1%
Cc1ccc(C(=O)c2oc3ccccc3c2NC(=O)COc2ccccc2C)cc1	x	x	1%	1%
N#CC1=C(N)Oc2cc(O)ccc2C1c1cccnc1 (stereo unspecified)	-1	9%	1%	-29%
Cn1c(OCc2cccnc2)nc2c1c(=O)n(Cc1ccc(Br)cc1)c(=O)n2C	-1	20µM*	1%	3%
